# PubChem BioAssay
# Test: binders from COS7 lysate, DM2A8 probe, primary screen, torsin A project, cell lysate, small-molecule microarray, fluorescence 635/667 (AID 1065)
# Conditions: higher = more signal, COS7 lysate expressing mutant human TOR1A
row,Structure (SMILES),composite z-score
1,COc1ccc(NC(=O)O[C@H]2[C@H](OC(=O)c3cc4ccccc4[nH]3)[C@@H](OC(=O)c3cc4ccccc4[nH]3)[C@@H](OC)O[C@@H]2CO)cc1,0.0444
2,C=C(CCCC)C(=O)CC[C@H](OC(=O)c1cccnc1)c1ccc(OCCO)cc1,1.4
3,C=CCN1C(=O)[C@]2(Cc3ccccc3)N=C(c3ccc(OCCCO)cc3)O[C@@H]2c2ccccc21,0.481
4,CC(=O)NCCCC[C@@H]1NC(=O)[C@H]2C[C@@H](C(=O)NCCCCCNC(=O)CS)[C@@H](c3ccc(O)cc3)N2C1=O,0.122
5,C=CCC(OC(C)=O)[C@@H]1[C@@H](N(Cc2cc3ccccc3o2)C(=O)Cc2ccc(OC)cc2)c2cc(OCCCO)ccc2N1C(=O)c1ccc2ccccc2c1 (stereo not given in full),0.196
6,CC(c1ccccc1)C(O)C1C=CC2C(=O)N(c3ccccc3)C(=O)C2N1Nc1ccccc1 (stereo not given),0.2
7,COc1ccc([C@H]2C[C@H]3C(Br)=C[C@@]2(CO)C(=O)[C@]32CO2)cc1,-0.512
8,COCCOC(=O)N1C(=O)[C@@]2(c3cc(C#CCCO)ccc31)[C@H](c1ccc(OCCO)cc1)N1[C@H](c3ccccc3)[C@H](c3ccccc3)OC(=O)[C@H]1[C@@H]2C(N)=O,0.947
9,CCCCN1CC=CC23O[C@@H]4/C=C\CCCOC(=O)C4[C@H]2C(=O)N(CCCCCO)[C@@H]3C1=O (stereo not given in full),-0.465
10,NCCCCCCNC(=O)[C@H]1C[C@H]2C(=O)N[C@@H](Cc3ccccc3)C(=O)N2[C@H]1c1cccc(OCCO)c1,0.537
11,COc1ccc([Si](C)(C)[C@@H]2[C@@H](CCn3cc(CCO)nn3)O[C@]3(C(=O)N(Cc4cccc(N5C(=O)c6cccc7cccc5c67)c4)c4ccccc43)[C@H]2C)cc1,-0.179
12,CC(=O)Nc1cc(Br)ccc1C(=O)NCc1ccccc1,-0.0459
13,CCCCCN1CC=CC23O[C@@H]4C=CCOC(=O)[C@@H]4[C@H]2C(=O)N(C(C)CO)[C@@H]3C1=O (stereo not given in full),1.52
14,CCOC(=O)C1=C[C@@H](C(C)C)N(S(=O)(=O)c2ccc(C)cc2)[C@H]1c1ccccc1F,0.267
15,CS(=O)(=O)CCOC(=O)C1=CC(CCCO)=CC(C2CC2)N(Cc2cc3c(cc2Br)OCO3)C=C1C(=O)OCCS(C)(=O)=O (stereo not given),0.702
16,Cc1c(NC(=O)/C(C#N)=C/c2cccc([N+](=O)[O-])c2)c(=O)n(-c2ccccc2)n1C,0.322
17,C=CCN1Cc2ccccc2[C@@H]2OC(c3ccc(OCCCO)cc3)=N[C@]2(CCS(=O)(=O)c2ccccc2)C1=O,0.263
18,C=CCNC(=O)[C@@H]1[C@H]2C(=O)O[C@H](c3ccccc3)[C@H](c3ccccc3)N2[C@H](c2ccc(OCCO)cc2)[C@@]12C(=O)N(C(=O)OCCOC)c1ccc(C#CCC(C(=O)OC)C(=O)OC)cc12,1.25

row,Structure (SMILES),composite z-score
1,CN1C(=O)C2C=CC(C(O)C=Cc3ccc([N+](=O)[O-])cc3)N(Nc3ccccc3)C2C1=O (stereo not given),0.617
2,COCCOC(=O)N1C(=O)[C@@]2(c3cc(C#CC4=CCCCC4)ccc31)[C@H](c1ccc(OCCO)cc1)N1[C@H](c3ccccc3)[C@H](c3ccccc3)OC(=O)[C@H]1[C@@H]2C(=O)N1CCc2cc(OC)c(OC)cc2C1,0.36
3,CC(C)CN1C(=O)[C@@]2(c3ccc([N+](=O)[O-])cc3)CC(=O)N(C3CCCCC3)[C@@H]2c2ccc(CO)cc21,-0.72
4,C#CCN1[C@H](/C=C/C2CC2)[C@H](Cc2ccccc2)OC(=O)[C@@H]1Cc1ccccc1,0.241
5,COc1ccccc1CN1C(=O)c2ccccc2[C@@]2(Cc3ccccc3N(CCCN(C)C)C2=O)[C@@H]1c1ccc(CO)cc1,-0.252
6,COC(=O)[C@@]1(CCC(=O)OC(C)(C)C)N=C(c2ccc(OCCCO)cc2)O[C@H]1c1ccccc1,-0.168
7,O=C(O)[C@@]1(CCS(=O)(=O)c2ccccc2)N=C(c2ccc(OCCCO)cc2)O[C@H]1c1ccccc1,-0.0272
8,C=CCN(Cc1ccccc1)C(=O)C(c1cccs1)N(C(=O)/C=C\C(=O)O)c1ccc(CCOCCO)cc1 (stereo not given),-0.182
9,CC(C)NC(=O)[C@@H]1c2ccccc2C(=O)N(C(C)C)[C@H]1c1ccc(CO)cc1,0.0121
10,C=CCC(OC(C)=O)[C@@H]1[C@@H](N(Cc2ccc(-c3cccc(C(F)(F)F)c3)o2)C(=O)c2cccc3ccccc23)c2cc(OCCCO)ccc2N1C(=O)Cc1ccc2ccccc2c1 (stereo not given in full),-0.261
11,COc1ccc([Si](C)(C)[C@@H]2[C@@H](CCn3cc([C@H](O)c4ccccc4)nn3)O[C@]3(C(=O)N(Cc4cccc(N5CCC5=O)c4)c4ccccc43)[C@H]2C)cc1,-0.185
12,O=C(NCCN1CCOCC1)[C@@H]1c2ccccc2C(=O)N(Cc2cc(C(F)(F)F)cc(C(F)(F)F)c2)[C@H]1c1ccc(CO)cc1,0.183
13,C=C(CCCC)/C(=C/C[C@H](OC(C)=O)c1ccccc1OCCO)c1cnc2ccccc2c1,0.0976
14,COC(=O)[C@@]1(Cc2ccc(OC)cc2)[C@H]2c3cc(C(=O)N4CCCC4)n(CCc4ccc(O)c(O)c4)c3C[C@H]2CN1C(=O)c1ccccc1,0.269
15,Cc1ccc(S[C@]2(C(=O)NCC(C)C)CC(=O)N(Cc3cc(C(F)(F)F)cc(C(F)(F)F)c3)[C@@H]2c2ccc(CO)cc2)cc1,-0.455
16,O=C(NC1CC1)[C@@H]1c2ccccc2C(=O)N(C2Cc3ccccc3C2)[C@H]1c1ccc(CO)cc1,0.847
17,O=C1OCCC=C[C@H]2OC34C=CCN(CCN5CCOCC5)C(=O)[C@H]3N(CCCCCO)C(=O)[C@@H]4C12 (stereo not given in full),1.84
